Assays:
Type in all cases: functional
Plasmodium falciparum [1] = test: GSK_TCMDC: Inhibition of Plasmodium falciparum 3D7 in whole red blood cells, using parasite LDH activity as an index of growth. Test compounds present at 2uM
Plasmodium falciparum [2] = test: GSK_TCMDC: Inhibition of Plasmodium falciparum Dd2 in whole red blood cells, using parasite LDH activity as an index of growth. Test compounds present at 2uM
HepG2 = test: GSK_TCMDC: Percent inhibition of human HepG2 cell line. Test compounds present at 10uM.

| SMILES | Inhibition (Plasmodium falciparum [1]) [%] | Inhibition (Plasmodium falciparum [2]) [%] | Inhibition (HepG2) [%] |
| --- | --- | --- | --- |
| Cc1cccc2nc(-c3cccc(-c4cccc(C(=O)N5CCCCC5CN5CCC(O)C5)c4)c3)[nH]c12 (centres undefined) | 89 | 71 | 19 |
| O=C(Nc1ccc(-c2ccc(-c3nc4ccccc4[nH]3)s2)cc1)Nc1ccc(Cl)c(Cl)c1 | 100 | 99 | 89 |
| CCn1ccc2c(N3CCCC3=O)cc(C(=O)N[C@@H](Cc3ccccc3)[C@H](O)CNC3CCCCC3)cc21 | 99 | 98 | 12 |
| Cc1nc2ccc(NC(=O)c3cc(S(=O)(=O)N(C)C)ccc3Cl)cc2s1 | 91 | 77 | 20 |
| CC(C)(Oc1ccc(Cl)cc1)C(=O)NCCC1CCN(CCCCCNC(=O)/C=C/c2ccc(Cl)c(Cl)c2)CC1 | 87 | 37 | 73 |
| O=C(/C=C/c1ccc(Cl)c(Cl)c1)N1CCC(CCN2CCC(c3c[nH]c4ccccc34)CC2)CC1 | 100 | 44 | 56 |
| CN1CCC(COc2ccc(CN3CCC(NC(=O)c4cccc(Cl)c4)CC3)cc2)CC1.O=C(O)C(F)(F)F | 94 | 13 | 16 |
| CC(C)(CNC(=O)/C=C/c1ccc(Cl)c(Cl)c1)CNc1cc(=O)c2ccccc2[nH]1 | 96 | 29 | 0 |
| Cc1ccc(S(=O)(=O)N(C)c2ccccc2C(=O)Nc2ccccc2Oc2ccccc2)cc1 | 98 | 90 | 5 |
| COc1ccc(NC(=O)[C@H](Cc2ccccc2)Nc2cc(C)nc(NCCOc3ccccc3)n2)cc1.O=C(O)C(F)(F)F | 98 | 25 | 11 |
| O=C(Nc1cc(=O)[nH]c2nc(-c3ccccc3)nn12)C1CCCCC1 | 86 | 89 | 0 |
| NC(=O)c1cc(-c2ccccc2)cc2c(C3CCC(NCc4ccccc4)C3)c[nH]c12 (centres undefined) | 95 | 30 | 99 |
| O=C(Nc1ccc(OC2CCN(Cc3ccc(F)cc3)CC2)c(Cl)c1)c1ccsc1.O=C(O)C(F)(F)F | 94 | 90 | 5 |
| Cl.N=C(N)c1ccc(C=CC(=O)NCC(O)CNC(=O)C=Cc2ccc(C(=N)N)cc2)cc1 (centres undefined) | 90 | 80 | 0 |
| Cc1cc(N[C@@H](Cc2ccccc2)C(=O)NCc2cccc(F)c2)nc(NCc2ccccc2C)n1.O=C(O)C(F)(F)F | 100 | 75 | 6 |
| O=C(Nc1cccc(OCCN2CCCC2)c1)Nc1ccc(Cl)c(Cl)c1.O=C(O)C(F)(F)F | 98 | 22 | 3 |
| NCCNC(=O)c1ccc(-c2cnc3[nH]cc(-c4ccc(C(N)=O)cc4)c3c2)cc1 | 99 | 98 | 2 |
| Cc1cccc2nc(-c3cccc(-c4cccc(NC(=O)c5ccc(=O)[nH]n5)c4)c3)[nH]c12 | 100 | 32 | 10 |
| CCCN(Cc1nnc(-c2cccs2)o1)C(=O)C1COc2ccccc2O1 (centres undefined) | 87 | 49 | 1 |
| O=C(Nc1ccc2[nH]c(-c3ccc4nc(NC(=O)C5CCCCC5)sc4c3)nc2c1)C1CCCCC1 | 100 | 68 | 84 |
| CN1CCN(c2ccc(-c3cc(-c4ccncc4)c(-c4ccc(Cl)c(O)c4)o3)cc2)CC1.Cl | 100 | 98 | 0 |
| Cc1cc(N[C@@H](Cc2ccccc2)C(=O)NCc2cccc(F)c2)nc(NCCc2ccc(F)cc2)n1.O=C(O)C(F)(F)F | 99 | 69 | 0 |
| Cc1cnc(NCC2CCCCC2)nc1NCC(=O)Nc1ccccc1.O=C(O)C(F)(F)F | 90 | 51 | 21 |
| CC(C)(Oc1c(C2CCN(CCCCNC(=O)c3ccc(-c4ccc(C#N)cc4)cc3)CC2)ccc2c1CCCC2)C(N)=O | 100 | 82 | 34 |
| COc1cc(Cc2cnc(N)nc2N)cc(CC(C)O)c1O (centres undefined) | 93 | 2 | 0 |
| Cc1nc(N)nc(N)c1C#CC1CCCC1 | 96 | 2 | 68 |
| Cn1cncc1C(=O)Nc1cccc(-c2cccc(-c3nc4ccccc4[nH]3)c2)c1 | 100 | 35 | 9 |
| COc1cc(NC(=O)c2sc(-c3ccc(Cl)cc3)cc2NC(=O)CN2CCCC2)ccc1OCCN1CCCC1.Cl | 86 | 79 | 29 |

From ChEMBL document CHEMBL1157539, “Thousands of chemical starting points for antimalarial lead identification” (Nature, 2010)
